From PubChem
Most compounds without a hit are left out; they make up all but 31% or so of the library.
CYP2C9 inh = inhibitors of human CYP2C9; 20% of 96,000 active; inhibition, % at 5 µM; CYP2C9 Supersomes, luciferin-H conversion, luminescence;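 active = blocking of liver enzyme CYP2C9 beyond about 50% at 5 µM, limit read from the data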
CYP2C19 inh = blocks human cytochrome P450 2C19 | P33261 | AID 778 | 21% of 96,000 active | CYP2C19 Supersomes, luciferin-H EGE luminescence, 30 min | inhibition, % at 5 µM;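 active = CYP2C19 inhibition above a set limit at 5 µM in the primary screen, cut at about 50% in these data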;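 also: plate controls were negative control wells for no effect and 2.5 mM tranylcypromine positive control for full effect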
Target sequence (P33261 whole entry, looked up): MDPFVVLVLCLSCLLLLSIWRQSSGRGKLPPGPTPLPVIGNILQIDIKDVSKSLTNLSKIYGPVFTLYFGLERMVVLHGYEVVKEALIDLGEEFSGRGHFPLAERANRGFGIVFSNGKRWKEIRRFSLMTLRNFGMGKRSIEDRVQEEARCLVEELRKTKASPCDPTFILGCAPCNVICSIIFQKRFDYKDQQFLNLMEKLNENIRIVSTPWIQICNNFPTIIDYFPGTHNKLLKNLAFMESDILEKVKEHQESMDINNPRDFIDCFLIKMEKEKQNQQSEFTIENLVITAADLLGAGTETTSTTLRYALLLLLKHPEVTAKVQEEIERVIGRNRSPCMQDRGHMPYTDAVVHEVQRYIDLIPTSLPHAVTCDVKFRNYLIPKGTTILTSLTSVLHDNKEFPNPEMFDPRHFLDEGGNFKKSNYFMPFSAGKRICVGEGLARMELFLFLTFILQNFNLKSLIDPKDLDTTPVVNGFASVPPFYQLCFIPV
CYP2C19 act = activators of human cytochrome P450 2C19; activation factor at 5 µM; P33261; recombinant CYP2C19, luciferin-H EGE luminescence; stronger effect = higher value; 0 = fully inhibited enzyme, 1 = untreated enzyme; 96,000 tested, under 10 active;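 active = activation factor of at least 2 at 5 µM in the primary screen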;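 also: 0 = wells with 2.5 mM tranylcypromine and 1 = vehicle-only wells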
CYP2C9 activ = increases human cytochrome P450 2C9 activity | recombinant CYP2C9, luciferin-H conversion, luminescence; stronger effect = higher value; factor 1 = untreated enzyme, 0 = blocked | activation factor at 5 µM | P11712 | AID 1024 | 1.4% of 96,000 active;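 active = activation factor of 2 or more for CYP2C9 at a 5 µM dose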;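 also: 0 = sulfaphenazole-blocked wells and 1 = vehicle-only wells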
Numbers without * were called inactive.

What do the screens show for `O=C(COc1ccc(Cl)cc1)Nc1ccc2oc(-c3ccncc3)nc2c1`?
CYP2C9 inh: 62.1*; CYP2C19 inh: 51.8*; CYP2C19 act: 0.5; CYP2C9 activ: 0.4

How did CCOc1ccccc1N1CCN(C2=C(NS(=O)(=O)c3cccs3)C(=O)c3ccccc3C2=O)CC1 do in these assays?
CYP2C9 inh: 99.7*; CYP2C19 inh: 92.0*; CYP2C19 act: 0.1; CYP2C9 activ: 0

How did COCCCNC(=O)c1oc2ccc(S(=O)(=O)N(C)C3CCCCC3)cc2c1C do in these assays?
CYP2C9 inh: 76.3*; CYP2C19 inh: 24.2; CYP2C19 act: 0.8; CYP2C9 activ: 0.2

How did Cc1ccccc1-n1c(SC/C(O)=C(\C#N)c2nc3ccccc3[nH]2)nnc1-c1ccncc1 do in these assays?
CYP2C9 inh: 95.1*; CYP2C19 inh: 86.3*; CYP2C19 act: 0.1; CYP2C9 activ: 0

How did Cc1ccc2nsnc2c1S(=O)(=O)N1CCN(C(=O)C2CCCO2)CC1 (stereo not drawn) do in these assays?
CYP2C9 inh: 14.7; CYP2C19 inh: 1.4; CYP2C19 act: 1; CYP2C9 activ: 0.9

What do the screens show for `COc1ccc(NC(=O)CN2CCCCC2)c([N+](=O)[O-])c1`?
CYP2C9 inh: -0.6; CYP2C19 inh: 16.5; CYP2C19 act: 0.8; CYP2C9 activ: 1

How did CCOC(=O)c1[nH]c(Cc2[nH]c(C(=O)OCC)c(C)c2CCC(=O)OC)c(CCC(=O)OC)c1C do in these assays?
CYP2C9 inh: 71.6*; CYP2C19 inh: 58.0*; CYP2C19 act: 0.4; CYP2C9 activ: 0.3

How did N#CC1=C(SCC(=O)c2ccc(Cl)cc2)NC2=C(C(=O)CCC2)C1c1ccco1 (stereo not drawn) do in these assays?
CYP2C9 inh: 97.2*; CYP2C19 inh: 98.8*; CYP2C19 act: 0; CYP2C9 activ: 0

Results for Cc1[nH]nc(N=CC2=C(O)CC(C)(C)CC2=O)c1-c1ccc(Cl)cc1 ?
CYP2C9 inh: 32.6; CYP2C19 inh: 18.2; CYP2C19 act: 0.8; CYP2C9 activ: 0.7

How did CCCCn1nc(CC(=O)O)c2ccccc2c1=O do in these assays?
CYP2C9 inh: 3.1; CYP2C19 inh: 69.4*; CYP2C19 act: 0.3; CYP2C9 activ: 1

How did COc1ccc(Cn2nc(C)n(N(C)c3ncc(C(F)(F)F)cc3Cl)c2=O)cc1 do in these assays?
CYP2C9 inh: 15.5; CYP2C19 inh: 53.2*; CYP2C19 act: 0.5; CYP2C9 activ: 0.8

How did CCC(C)NS(=O)(=O)c1ccc(NS(=O)(=O)c2ccc(F)cc2)cc1 (stereo not drawn) do in these assays?
CYP2C9 inh: 97.5*; CYP2C19 inh: 73.7*; CYP2C19 act: 0.3; CYP2C9 activ: 0

How did C=CC[N+]1(CC#CCOC(c2ccccc2)c2ccccc2)CCOCC1 do in these assays?
CYP2C9 inh: -12.8; CYP2C19 inh: -16.8; CYP2C19 act: 1.2; CYP2C9 activ: 1.1

What do the screens show for `CCOc1cc(-c2nc3ccccn3c2NCC2CCCO2)ccc1O` (stereo not drawn)?
CYP2C9 inh: 75.2*; CYP2C19 inh: 36.6; CYP2C19 act: 0.6; CYP2C9 activ: 0.2

What do the screens show for `CC(=O)N1CCc2cc(S(=O)(=O)Nc3cccc(C(F)(F)F)c3)ccc21`?
CYP2C9 inh: 71.0*; CYP2C19 inh: 95.3*; CYP2C19 act: 0; CYP2C9 activ: 0.3

How did COc1ccc(-c2cc(-c3ccccc3)n3ncnc3n2)cc1 do in these assays?
CYP2C9 inh: 43.7; CYP2C19 inh: 27.7; CYP2C19 act: 0.7; CYP2C9 activ: 0.6

How did CC(C)OC(=O)C1C2C=CC3(CN(Cc4cccs4)C(=O)C13)O2 (stereo not drawn) do in these assays?
CYP2C9 inh: 8.4; CYP2C19 inh: 25.0; CYP2C19 act: 0.8; CYP2C9 activ: 0.9

Results for CC(C)(C)C1CCC2(CC1)C(C#N)=C(SCC(=O)NC1CCCCC1)NC(=O)C2C#N (stereo not drawn) ?
CYP2C9 inh: 91.6*; CYP2C19 inh: 45.7; CYP2C19 act: 0.5; CYP2C9 activ: 0.1

Results for CC(=O)[C@H]1[C@@H]2C(=O)N(c3cccc(Cl)c3)C(=O)[C@@H]2[C@H]2c3ccccc3C=CN21 ?
CYP2C9 inh: 10.5; CYP2C19 inh: 27.2; CYP2C19 act: 0.7; CYP2C9 activ: 0.9

Results for O=C(OC(C(=O)NCC1CCCO1)c1ccccn1)c1cccs1 (stereo not drawn) ?
CYP2C9 inh: 2.7; CYP2C19 inh: 21.2; CYP2C19 act: 0.8; CYP2C9 activ: 1

Results for COc1cc2c(cc1NC(=O)CN1C(=O)NC3(CCc4ccccc43)C1=O)oc1ccccc12 (stereo not drawn) ?
CYP2C9 inh: 38.4; CYP2C19 inh: 2.2; CYP2C19 act: 1; CYP2C9 activ: 0.6

How did CC(=O)N1c2c(cc(Br)cc2S(=O)(=O)NCC2COc3ccccc3O2)CC1C (stereo not drawn) do in these assays?
CYP2C9 inh: -80.8; CYP2C19 inh: 65.0*; CYP2C19 act: 0.3; CYP2C9 activ: 1.8

How did CCOC(=O)c1c(NCC(C)C)c2ccccc2[nH]c1=O do in these assays?
CYP2C9 inh: 20.4; CYP2C19 inh: 1.6; CYP2C19 act: 1; CYP2C9 activ: 0.8
